Test results published in the supplement of paper PMC10849652.
Targets with a hit are over-represented here; the source holds about 8,800 in all. About 0.5% of all pairs of compound and target were hits.

Key:
Assay in all cases: log2 fold change, soluble protein after heating vs DMSO (PISA); higher = thermal stabilisation; K562 lysate, 10 uM; active = over 0.2 and 3.5 SD of the protein, either way, in both replicates (recomputed)
erlotinib = compound: C#Cc1cccc(Nc2ncnc3cc(OCCOC)c(OCCOC)cc23)c1 [erlotinib]
How it was run: (§1)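 Soluble protein was defined as the supernatant remaining after 21,000xg for 90 min, following pooling of heated aliquots and adjustment to 0.5% NP-40 at 4°C. Before that, crude K562 extract at 1 mg/mL protein in PBS pH 7.4 with 1 mM MgCl2 was treated with 10 μM compound for 30 min and heated for 3 min across 48°C-58°C. Quantification used TMTpro 16plex LC-MS/MS with channel sums equalised, and values are log-two fold changes in thermal stability relative to solvent controls from duplicates.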

[1] = compound: C/C(=N\NC(=O)C1=CC(=CC=C1)S(=O)(=O)N2CCOCC2)/C3=C(C=CC(=C3)Cl)O
How it was run: as §1

[2] = compound: C1=CC(=CC=C1C2=NC3=C(N2)C=C(C=C3)C(=O)N)OC4=CC=C(C=C4)Cl
How it was run: as §1

[3] = compound: C1=CC2=C(C=CC(=C2)/C=C\3/C(=O)NC(=NCC4=CC=CS4)S3)N=C1
How it was run: as §1

[4] = compound: C1=CC2=NC=CN=C2C=C1/C=C/3\C(=O)NC(=O)S3
How it was run: as §1

[5] = compound: C1=CC=C(C=C1)C2=NC(=C(N2)C3=CC=NC=C3)C4=CC(=C(C=C4)Cl)O
How it was run: as §1

[6] = compound: C1=CC=C2C(=C1)C3=NNC4=CC=CC(=C43)C2=O
How it was run: as §1

[7] = compound: C1CCN(C1)C(=O)NC2=CC=CC(=C2)NC3=NC=C(C(=N3)NCCC4=CN=CN4)Br
How it was run: as §1

[8] = compound: C1CN(CCC1(CC2=CC=C(C=C2)Cl)N)C3=NC=NC4=C3C=CN4
How it was run: as §1

IRAK-1-4 Inhibitor I = compound: C1COCCN1CCN2C3=CC=CC=C3N=C2NC(=O)C4=CC(=CC=C4)[N+](=O)[O-] [IRAK-1-4 Inhibitor I]
How it was run: as §1

ibrutinib = compound: C=CC(=O)N1CCC[C@@H](n2nc(-c3ccc(Oc4ccccc4)cc3)c3c(N)ncnc32)C1 [ibrutinib]
How it was run: as §1

[9] = compound: CC(=O)c1cnc2ccc(-c3cc(Cl)c(O)c(Cl)c3)nc2c1N[C@H]1CC[C@H](CN(C)C)CC1
How it was run: as §1

ralimetinib = compound: CC(C)(C)Cn1c(N)nc2ccc(-c3[nH]c(C(C)(C)C)nc3-c3ccc(F)cc3)nc21 [ralimetinib]
How it was run: as §1

[10] = compound: CC(C)(O)CC(=O)NCCn1ccc2ncnc(Nc3ccc(Oc4cccc(C(F)(F)F)c4)c(Cl)c3)c21
How it was run: as §1

[11] = compound: CC(C)C1=C2N=C(C=C(N2N=C1)NCC3=CC=CC=C3)NCCCCCCN
How it was run: as §1

[12] = compound: CC1=C(C(CC(=O)N1)C2=CC=C(C=C2)C(F)(F)F)C(=O)NC3=C(C=C4C(=C3)C=NN4)F
How it was run: as §1

[13] = compound: CC1=C(C2=C(C=C1)C(=O)C3=CC=CC=C3N2CCCN)C
How it was run: as §1

[14] = compound: CC1=C(C=C(C=C1)NC(=O)C2=CC(=CC=C2)C(C)(C)C#N)NC3=CC4=C(C=C3)N=CN(C4=O)C
How it was run: as §1

[15] = compound: CC1=C(C=C(C=C1)NC(=O)C2=CC(=CC=C2)N(C)C)NC(=O)C3=CC=C(C=C3)O
How it was run: as §1

[16] = compound: CC1=CC=C(C=C1)SC2=C3C=C(SC3=CN=C2)C(=O)N
How it was run: as §1

Measured: log2 fold change

GART (UniProt P22102)
inactive: erlotinib -0.007 | [1] 0.022 | [2] -0.025 | [3] -0.013 | [4] 0.016 | [5] 0.015 | [6] -0.011 | [7] -0.001 | [8] -0.003 | IRAK-1-4 Inhibitor I 0.005 | ibrutinib 0.007 | [9] 0.009 | ralimetinib 0.01 | [10] 0.036 | [11] 0.013 | [12] -0.014 | [13] 0.009 | [14] -0.027 | [15] -0.006 | [16] 0.021

DTYMK (UniProt P23919)
Sequence of UniProt P23919 (P23919 whole entry, looked up): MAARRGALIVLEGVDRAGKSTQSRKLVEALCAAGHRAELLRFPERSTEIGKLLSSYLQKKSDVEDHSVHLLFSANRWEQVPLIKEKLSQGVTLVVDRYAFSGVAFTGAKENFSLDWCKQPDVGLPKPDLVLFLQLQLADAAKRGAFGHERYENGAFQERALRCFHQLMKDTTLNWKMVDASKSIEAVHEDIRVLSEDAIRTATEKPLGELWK
inactive: erlotinib -0.013 | [1] 0.025 | [2] 0.01 | [3] -0.017 | [4] 0.024 | [5] -0.016 | [6] 0.004 | [7] 0.01 | [8] -0.027 | IRAK-1-4 Inhibitor I -0.028 | ibrutinib 0.027 | [9] -0.018 | ralimetinib 0.049 | [10] -0.015 | [11] 0.023 | [12] -0.035 | [13] -0.005 | [14] -0.017 | [15] 0.038 | [16] -0.002

ENSA isoform 3 (UniProt O43768)
active: [5] -0.459
inactive: erlotinib -0.034 | [1] 0.032 | [2] 0 | [3] -0.013 | [4] -0.047 | [6] 0.013 | [7] 0.006 | [8] 0.006 | IRAK-1-4 Inhibitor I -0.004 | ibrutinib 0.042 | [9] 0.015 | ralimetinib -0.019 | [10] 0.02 | [11] -0.013 | [12] -0.016 | [13] 0.039 | [14] -0.042 | [15] -0.057 | [16] -0.01

EIF2D (UniProt P41214)
Sequence of UniProt P41214 (P41214 whole entry, looked up): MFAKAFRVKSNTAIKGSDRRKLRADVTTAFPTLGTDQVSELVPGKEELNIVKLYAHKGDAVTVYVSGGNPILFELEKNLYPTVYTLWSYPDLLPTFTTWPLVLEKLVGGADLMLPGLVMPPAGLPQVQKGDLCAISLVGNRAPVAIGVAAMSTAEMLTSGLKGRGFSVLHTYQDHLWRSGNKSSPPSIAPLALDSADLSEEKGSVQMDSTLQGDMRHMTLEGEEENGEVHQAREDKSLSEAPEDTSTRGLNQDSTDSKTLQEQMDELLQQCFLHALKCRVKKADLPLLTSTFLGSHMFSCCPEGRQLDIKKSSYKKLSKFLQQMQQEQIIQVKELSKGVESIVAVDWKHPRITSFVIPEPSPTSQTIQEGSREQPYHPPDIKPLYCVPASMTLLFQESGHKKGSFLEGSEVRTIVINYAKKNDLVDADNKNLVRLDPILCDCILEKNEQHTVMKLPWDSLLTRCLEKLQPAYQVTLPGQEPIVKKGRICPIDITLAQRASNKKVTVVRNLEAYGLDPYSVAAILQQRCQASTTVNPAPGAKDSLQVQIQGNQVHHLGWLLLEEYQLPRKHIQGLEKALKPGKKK
inactive: erlotinib 0.048 | [1] 0.019 | [2] -0.017 | [3] 0.054 | [4] 0.001 | [5] 0.008 | [6] -0.016 | [7] 0.025 | [8] 0.021 | IRAK-1-4 Inhibitor I -0.023 | ibrutinib 0.011 | [9] -0.017 | ralimetinib 0.018 | [10] 0.026 | [11] 0.03 | [12] -0.005 | [13] -0.03 | [14] -0.004 | [15] 0.016 | [16] 0.01

EEF1AKNMT (UniProt Q8N6R0)
inactive: erlotinib 0.048 | [1] 0.029 | [2] -0.02 | [3] -0.039 | [4] 0.005 | [5] 0 | [6] -0.065 | [7] 0.011 | [8] 0.053 | IRAK-1-4 Inhibitor I -0.015 | ibrutinib -0.016 | [9] 0.017 | ralimetinib 0.096 | [10] 0.023 | [11] 0.017 | [12] -0.003 | [13] -0.024 | [14] 0.002 | [15] -0.021 | [16] 0.002

GCLM (UniProt P48507)
inactive: erlotinib -0.012 | [1] 0.021 | [2] 0.006 | [3] 0.007 | [4] 0.023 | [5] -0.001 | [6] -0.034 | [7] 0.014 | [8] 0.039 | IRAK-1-4 Inhibitor I 0.016 | ibrutinib 0.006 | [9] -0.009 | ralimetinib 0.01 | [10] -0.047 | [11] -0.028 | [12] 0.006 | [13] -0.007 | [14] 0.024 | [15] -0.026 | [16] -0.006

FHOD1 (UniProt Q9Y613)
Sequence of UniProt Q9Y613 (Q9Y613 whole entry, looked up): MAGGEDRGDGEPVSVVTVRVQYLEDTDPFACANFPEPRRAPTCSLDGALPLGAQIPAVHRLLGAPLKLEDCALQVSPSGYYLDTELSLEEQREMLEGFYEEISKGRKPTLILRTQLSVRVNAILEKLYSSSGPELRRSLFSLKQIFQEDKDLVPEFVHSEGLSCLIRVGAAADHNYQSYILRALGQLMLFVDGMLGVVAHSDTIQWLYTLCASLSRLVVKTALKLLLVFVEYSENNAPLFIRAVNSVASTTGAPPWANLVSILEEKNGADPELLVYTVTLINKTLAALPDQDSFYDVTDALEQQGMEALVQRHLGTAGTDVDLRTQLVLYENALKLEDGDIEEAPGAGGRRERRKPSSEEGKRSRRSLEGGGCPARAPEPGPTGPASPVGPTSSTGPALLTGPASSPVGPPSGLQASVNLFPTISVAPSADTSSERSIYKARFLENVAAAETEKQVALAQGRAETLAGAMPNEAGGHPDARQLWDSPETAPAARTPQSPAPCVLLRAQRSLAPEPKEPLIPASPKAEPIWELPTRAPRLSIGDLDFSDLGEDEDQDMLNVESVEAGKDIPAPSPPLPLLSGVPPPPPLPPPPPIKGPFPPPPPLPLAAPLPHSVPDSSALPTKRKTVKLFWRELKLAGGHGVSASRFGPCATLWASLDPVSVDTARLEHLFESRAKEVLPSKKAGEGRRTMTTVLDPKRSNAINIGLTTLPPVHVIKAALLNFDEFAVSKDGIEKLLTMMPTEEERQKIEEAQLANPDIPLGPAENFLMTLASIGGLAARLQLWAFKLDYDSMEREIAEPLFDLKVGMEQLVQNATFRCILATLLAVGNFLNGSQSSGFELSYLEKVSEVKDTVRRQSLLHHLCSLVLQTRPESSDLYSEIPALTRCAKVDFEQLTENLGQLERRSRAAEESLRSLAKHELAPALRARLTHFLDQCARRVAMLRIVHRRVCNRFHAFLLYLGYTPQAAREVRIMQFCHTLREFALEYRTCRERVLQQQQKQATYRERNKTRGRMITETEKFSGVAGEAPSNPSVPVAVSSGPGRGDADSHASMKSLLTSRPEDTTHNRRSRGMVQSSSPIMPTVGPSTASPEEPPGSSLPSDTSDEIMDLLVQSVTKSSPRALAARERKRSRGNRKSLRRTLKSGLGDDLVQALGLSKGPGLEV
inactive: erlotinib 0.005 | [1] 0.021 | [2] 0 | [3] 0.048 | [4] -0.02 | [5] -0.011 | [6] -0.016 | [7] -0.011 | [8] -0.009 | IRAK-1-4 Inhibitor I -0.008 | ibrutinib 0.001 | [9] 0.03 | ralimetinib 0.041 | [10] -0.019 | [11] -0.002 | [12] -0.006 | [13] 0.006 | [14] 0.003 | [15] 0.025 | [16] -0.004

FKBP8 isoform 2 (UniProt Q14318)
Sequence of UniProt Q14318 (Q14318 whole entry, looked up): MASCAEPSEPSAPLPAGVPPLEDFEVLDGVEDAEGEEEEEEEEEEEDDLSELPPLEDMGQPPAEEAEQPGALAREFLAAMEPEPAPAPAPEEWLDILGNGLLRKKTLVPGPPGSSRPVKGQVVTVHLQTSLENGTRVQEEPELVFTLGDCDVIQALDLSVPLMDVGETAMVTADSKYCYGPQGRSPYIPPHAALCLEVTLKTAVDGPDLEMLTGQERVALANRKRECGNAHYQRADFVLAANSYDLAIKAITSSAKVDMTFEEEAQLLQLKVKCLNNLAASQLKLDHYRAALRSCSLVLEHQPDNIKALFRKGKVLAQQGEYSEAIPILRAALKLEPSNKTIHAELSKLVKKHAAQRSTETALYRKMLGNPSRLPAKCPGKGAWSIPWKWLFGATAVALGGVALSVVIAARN
inactive: erlotinib -0.011 | [1] 0.041 | [2] 0.012 | [3] 0.002 | [4] -0.005 | [5] 0.01 | [6] 0 | [7] -0.054 | [8] 0.001 | IRAK-1-4 Inhibitor I 0.008 | ibrutinib 0.022 | [9] -0.016 | ralimetinib 0.018 | [10] -0.017 | [11] 0.027 | [12] -0.041 | [13] 0.024 | [14] 0.034 | [15] 0.007 | [16] -0.053

GFPT1 (UniProt Q06210)
inactive: erlotinib 0.031 | [1] -0.008 | [2] 0.003 | [3] 0.013 | [4] -0.008 | [5] 0.001 | [6] -0.014 | [7] -0.021 | [8] 0.008 | IRAK-1-4 Inhibitor I 0.006 | ibrutinib 0.014 | [9] -0.014 | ralimetinib 0.002 | [10] -0.024 | [11] 0.022 | [12] -0.015 | [13] 0.012 | [14] 0.009 | [15] 0.014 | [16] 0.01

FADS1, A0A0A0MR51
inactive: erlotinib -0.006 | [1] -0.033 | [2] -0.008 | [3] 0.085 | [4] -0.026 | [5] -0.012 | [6] 0.05 | [7] -0.002 | [8] -0.064 | IRAK-1-4 Inhibitor I -0.026 | ibrutinib 0.011 | [9] 0.178 | ralimetinib 0.094 | [10] 0.094 | [11] -0.003 | [12] -0.032 | [13] 0.002 | [14] 0.113 | [15] -0.08 | [16] -0.115

GATAD2A isoform 3 (UniProt Q86YP4)
Sequence of UniProt Q86YP4 (Q86YP4 whole entry, looked up): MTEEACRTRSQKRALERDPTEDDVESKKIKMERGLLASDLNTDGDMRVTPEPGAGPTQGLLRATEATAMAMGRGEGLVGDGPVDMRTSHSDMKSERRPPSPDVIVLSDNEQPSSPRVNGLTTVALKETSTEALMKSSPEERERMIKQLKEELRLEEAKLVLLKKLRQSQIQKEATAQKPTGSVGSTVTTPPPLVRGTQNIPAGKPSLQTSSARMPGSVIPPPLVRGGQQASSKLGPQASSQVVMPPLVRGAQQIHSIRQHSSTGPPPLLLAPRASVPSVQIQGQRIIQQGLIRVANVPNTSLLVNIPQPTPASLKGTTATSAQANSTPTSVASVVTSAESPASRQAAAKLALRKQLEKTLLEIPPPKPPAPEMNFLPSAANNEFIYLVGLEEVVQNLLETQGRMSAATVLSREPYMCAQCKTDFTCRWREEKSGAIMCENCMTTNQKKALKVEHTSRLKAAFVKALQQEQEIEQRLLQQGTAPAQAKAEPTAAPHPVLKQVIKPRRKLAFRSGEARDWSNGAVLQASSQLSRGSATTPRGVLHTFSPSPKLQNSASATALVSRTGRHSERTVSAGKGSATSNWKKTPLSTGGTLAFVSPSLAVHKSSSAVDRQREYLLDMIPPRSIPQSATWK
inactive: erlotinib 0.012 | [1] -0.124 | [2] -0.003 | [3] -0.034 | [4] 0.003 | [5] -0.002 | [6] -0.035 | [7] -0.037 | [8] 0.034 | IRAK-1-4 Inhibitor I -0.016 | ibrutinib 0.017 | [9] 0.008 | ralimetinib 0.023 | [10] 0.01 | [11] 0.012 | [12] -0.004 | [13] 0.005 | [14] 0.01 | [15] 0.016 | [16] -0.005

EPN2 (UniProt O95208)
Sequence of UniProt O95208 (O95208 whole entry, looked up): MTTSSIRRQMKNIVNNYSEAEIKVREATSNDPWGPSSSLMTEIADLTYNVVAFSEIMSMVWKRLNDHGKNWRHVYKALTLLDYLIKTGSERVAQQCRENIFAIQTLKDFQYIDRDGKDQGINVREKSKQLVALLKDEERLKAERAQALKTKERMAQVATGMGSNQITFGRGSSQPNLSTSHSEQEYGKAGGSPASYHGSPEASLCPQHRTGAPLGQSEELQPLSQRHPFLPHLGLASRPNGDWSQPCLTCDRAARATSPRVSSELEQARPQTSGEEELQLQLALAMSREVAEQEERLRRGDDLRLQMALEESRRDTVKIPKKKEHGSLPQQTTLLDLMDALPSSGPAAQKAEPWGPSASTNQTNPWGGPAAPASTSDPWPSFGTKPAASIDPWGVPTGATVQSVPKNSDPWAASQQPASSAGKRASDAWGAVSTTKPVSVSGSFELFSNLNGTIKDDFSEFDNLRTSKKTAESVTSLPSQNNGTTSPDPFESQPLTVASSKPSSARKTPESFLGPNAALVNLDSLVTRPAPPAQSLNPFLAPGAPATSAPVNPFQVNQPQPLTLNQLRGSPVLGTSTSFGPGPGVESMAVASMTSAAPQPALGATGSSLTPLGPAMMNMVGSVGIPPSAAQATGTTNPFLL
inactive: erlotinib 0.054 | [1] -0.08 | [2] -0.001 | [3] -0.011 | [4] -0.059 | [5] -0.039 | [6] 0.003 | [7] -0.003 | [8] 0.007 | IRAK-1-4 Inhibitor I -0.005 | ibrutinib -0.01 | [9] -0.016 | ralimetinib 0.075 | [10] -0.004 | [11] -0.058 | [12] 0.009 | [13] -0.024 | [14] 0.001 | [15] 0.017 | [16] -0.009

FBXO9 (UniProt Q9UK97)
inactive: erlotinib -0.06 | [1] 0.126 | [2] 0.091 | [3] 0.013 | [4] 0.086 | [5] 0.01 | [6] -0.032 | [7] 0.019 | [8] -0.108 | IRAK-1-4 Inhibitor I -0.005 | ibrutinib 0.006 | [9] -0.014 | ralimetinib -0.046 | [10] 0.077 | [11] -0.09 | [12] 0.009 | [13] 0.019 | [14] 0.017 | [15] 0.047 | [16] 0.026

EEFSEC (UniProt P57772)
Sequence of UniProt P57772 (P57772 whole entry, looked up): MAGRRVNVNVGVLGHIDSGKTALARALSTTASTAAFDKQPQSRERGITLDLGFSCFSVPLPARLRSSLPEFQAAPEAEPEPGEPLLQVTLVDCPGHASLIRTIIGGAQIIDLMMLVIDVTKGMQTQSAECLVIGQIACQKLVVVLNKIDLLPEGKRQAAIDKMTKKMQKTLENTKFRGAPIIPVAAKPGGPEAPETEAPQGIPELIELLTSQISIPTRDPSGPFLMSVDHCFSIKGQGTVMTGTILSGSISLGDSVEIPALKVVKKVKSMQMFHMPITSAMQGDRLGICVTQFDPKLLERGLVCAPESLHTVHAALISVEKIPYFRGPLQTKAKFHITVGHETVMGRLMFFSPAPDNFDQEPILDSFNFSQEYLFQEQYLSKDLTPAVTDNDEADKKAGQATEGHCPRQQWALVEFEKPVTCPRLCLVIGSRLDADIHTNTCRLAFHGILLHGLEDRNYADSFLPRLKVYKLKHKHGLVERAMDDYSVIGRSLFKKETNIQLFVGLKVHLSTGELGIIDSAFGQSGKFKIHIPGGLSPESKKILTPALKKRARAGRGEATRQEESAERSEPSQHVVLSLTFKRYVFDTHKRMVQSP
inactive: erlotinib -0.006 | [1] 0.054 | [2] -0.044 | [3] -0.022 | [4] 0.006 | [5] -0.044 | [6] -0.054 | [7] -0.025 | [8] -0.007 | IRAK-1-4 Inhibitor I -0.024 | ibrutinib 0.031 | [9] -0.03 | ralimetinib 0.019 | [10] -0.013 | [11] -0.025 | [12] -0.011 | [13] 0.005 | [14] 0.011 | [15] 0.039 | [16] 0.006

ELF2 (UniProt Q15723)
inactive: erlotinib 0.023 | [1] -0.136 | [2] 0.059 | [3] -0.068 | [4] 0.07 | [5] -0.036 | [6] -0.056 | [7] 0.009 | [8] -0.022 | IRAK-1-4 Inhibitor I -0.01 | ibrutinib 0.07 | [9] 0.116 | ralimetinib 0.013 | [10] -0.038 | [11] 0.006 | [12] -0.017 | [13] -0.066 | [14] 0.035 | [15] 0.022 | [16] -0.028

FBXO30 (UniProt Q8TB52)
Sequence of UniProt Q8TB52 (Q8TB52 whole entry, looked up): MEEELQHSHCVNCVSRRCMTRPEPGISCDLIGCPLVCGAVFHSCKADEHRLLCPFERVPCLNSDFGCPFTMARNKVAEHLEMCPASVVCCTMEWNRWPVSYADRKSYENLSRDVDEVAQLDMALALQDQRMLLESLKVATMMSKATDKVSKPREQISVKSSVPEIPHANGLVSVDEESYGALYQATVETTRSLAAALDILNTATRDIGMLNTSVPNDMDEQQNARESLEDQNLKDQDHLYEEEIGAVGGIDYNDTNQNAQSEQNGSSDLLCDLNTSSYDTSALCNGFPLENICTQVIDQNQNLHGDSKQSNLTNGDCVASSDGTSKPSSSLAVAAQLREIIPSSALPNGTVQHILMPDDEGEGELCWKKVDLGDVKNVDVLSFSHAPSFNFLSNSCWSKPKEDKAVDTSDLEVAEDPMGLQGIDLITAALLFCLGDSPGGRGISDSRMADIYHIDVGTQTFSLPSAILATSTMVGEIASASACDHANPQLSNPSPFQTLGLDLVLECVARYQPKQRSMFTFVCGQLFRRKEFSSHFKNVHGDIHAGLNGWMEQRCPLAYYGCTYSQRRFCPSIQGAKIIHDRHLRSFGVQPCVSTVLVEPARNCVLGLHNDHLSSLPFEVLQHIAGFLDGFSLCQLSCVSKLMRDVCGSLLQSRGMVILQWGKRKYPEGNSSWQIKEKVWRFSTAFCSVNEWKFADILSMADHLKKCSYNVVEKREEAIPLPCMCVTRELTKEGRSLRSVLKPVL
inactive: erlotinib 0.006 | [1] -0.064 | [2] -0.031 | [3] 0.014 | [4] -0.038 | [5] -0.008 | [6] 0.042 | [7] -0.014 | [8] -0.007 | IRAK-1-4 Inhibitor I -0.018 | ibrutinib 0.022 | [9] -0.007 | ralimetinib 0.057 | [10] 0.046 | [11] -0.009 | [12] -0.003 | [13] 0.013 | [14] 0.016 | [15] 0.006 | [16] 0.016
